Assay in all cases: NCI-60 one-dose screen, 48 h (100 = growth as untreated, 0 = no growth, -100 = all killed)
What all share (conditions): 10 µM unless noted

The test system of test [1] is DU-145 prostate.
For test [2], the system named is K-562 leukemia.
Test [3] relates to MDA-MB-231 breast.
The test system of test [4] is RXF 393 renal.
Test [5] deals with SF-268 CNS.
Test [6] concerns SF-295 CNS.
Test [7] concerns SF-539 CNS.
In test [8] the test system is UACC-257 melanoma.
Test [9] deals with M14 melanoma.
Test [10] has as its system HCT-15 colon.
In test [11] the test system is HT29 colon.
Test [12] deals with SNB-19 CNS.
Test [13] concerns PC-3 prostate.
Test [14] has as its system UACC-62 melanoma.
Test [15] deals with SK-MEL-28 melanoma.
Test [16] relates to SNB-75 CNS.
For test [17], the system named is U251 CNS.
For test [18], the system named is SK-MEL-5 melanoma.
Test [19] concerns LOX IMVI melanoma.

Data on 9 compounds can be found in PubChem BioAssay (NCI).

The structures appear in SMILES notation. The panel holds about 83,000 compounds, 20% with a hit somewhere; the sample as a whole holds those more often.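 A percent growth of 40 corresponds to 60% growth inhibition; 0 means no net growth; -100 means all cells died. Active threshold: below 10.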 A number with no mark means an inactive call. Activity calls are given as the source filed them.

On to `NC(=O)c1cc(I)ccc1NC(=O)COc1ccc(Cl)cc1Cl`, for which the growth in test [1] was 111%; in test [2], 31.5%; in test [3], 107%; in [4], 99.3%; in test [5], 97.5%; in [6] it was 90.2%. Moreover, the growth in test [7] is 97%; in test [8], 89.6%; in [9], 81.5%; in test [10], 62.8%; in [11], 85.1%; in [12] it was 98.7%. Besides, the growth is 86.4% in test [13], 83.1% in test [14] and 99.3% in test [15].

Consider `COc1ccc(/C=C(\C#N)c2ccc(OC)cc2)cc1`, for which the growth in [1] is 72.3%; in [2], 20.1%; in [3] it was 72.8%; in test [4], 65.3%; in [5], 78.4%; in test [6], 47%. The growth in [7] was 79.7%; in test [8] it was 83.8%; in test [9], 61.9%; in test [10], 66.2%; in test [11], 35.6%; in test [16], 76%. Besides, the growth in test [12] is 80.5%; in test [17] it was 48.8%; in test [13], 73.7%; in [18], 32%; in test [15] it was 80.6%.

`COC(=O)c1ccc(C(=O)Nc2ccccc2N)cc1`: the growth is 80.2% in test [1]; 73.3% in [2]; 67.3% in test [3]; 86.8% in [4]; 65.4% in test [5]; 64.9% in [7]. Further, the growth in test [8] was 75.7%; in [9] it was 83.3%; in test [10] it was 83.9%; in [16] it was 78.4%; in test [12] it was 85.6%; in test [17], 72.1%. Moreover, the growth was 65.3% in test [13] and 94.6% in test [15].

Take `COc1cccc(OC(=O)c2ccccc2)c1OC(=O)c1ccccc1`: the growth was 87.7% in test [1]; 37.4% in [2]; 75.4% in test [3]; 86.3% in test [4]; 72.4% in test [5]; 83.6% in test [6]. The growth in test [7] was 92%; in [8], 87%; in test [9], 47.5%; in [10] it was 70.9%; in [11], 85.3%; in test [16], 55.3%. Further, the growth in test [12] is 73.5%; in [17], 49.2%; in [13], 77%; in test [14], 66%; in [19], 63%; in test [15] it was 84.7%.

In the case of `CC(=O)c1cc(C)c(OC(=O)c2ccccc2)c(C)c1`, the growth in test [1] was 102%; in test [2] it was 85.7%; in test [3], 94.6%; in test [4], 98.9%; in test [5], 107%; in [6], 107%. Moreover, the growth in test [7] is 100%; in test [9] it was 105%; in test [10], 92.2%; in test [12], 103%; in [13], 89.9%; in test [18], 88.9%. Besides, the values for the growth in [14], in test [19] and in [15] were 90.7%, 90.2% and 117%, respectively.

Turning to `C=C(C)COC(=O)c1ccccc1C(=O)OCC1(C)CO1` (stereo unspecified), the growth is 104% in [1]; 110% in test [2]; 103% in test [3]; 117% in test [4]; 93.6% in [5]; 91.9% in [6]. Besides, the growth was 101% in test [7]; 101% in test [8]; 96.5% in test [9]; 107% in [10]; 107% in test [11]; 92.9% in test [16]. In addition, the growth in [12] is 101%; in [17], 102%; in test [13], 104%; in [18] it was 105%; in test [14], 92.8%; in [19] it was 84.5%. The growth in test [15] was 117%.

For `O=C1C(Cl)=C(NCCCN2CCOCC2)C(=O)c2ccccc21`, the growth in test [1] was 126%; in [2], 60.3%; in test [3], 97.3%; in test [4] it was 108%; in test [5] it was 106%; in test [6], 109%. Also, the growth was 125% in test [7]; 73.3% in test [8]; 101% in [9]; 79.5% in [10]; 78.3% in [16]; 91.5% in test [12]. Besides, the growth in test [17] was 98.3%; in test [13], 79.6%; in [18] it was 67.5%; in test [14], 94.8%; in test [19], 54.2%; in test [15], 104%.

In the case of `CN1CCN(CCCn2c3c(sc4ncccc43)c(=O)n3nnc(-c4ccccc4)c23)CC1`, the growth in test [1] is -18.2% (active); in test [2] it was 1.27% (active); in test [3] it was -83.5% (active); in [4], 75.3%; in test [5], 91%; in test [6], 98.6%. The growth in test [7] was -96% (active); in test [8] it was 99.2%; in [9] it was 78.4%; in test [10] it was -40.1% (active); in test [11], -46.2% (active); in [16] it was 73.8%. For the same compound, the growth is 5.98% (active) in test [12]; -80.8% (active) in test [17]; -3.82% (active) in test [13]; -98% (active) in test [18]; 91% in test [14]; -96% (active) in test [19]. In test [15], the growth was 111%.

In the case of `COC(=O)/C=C1/CCC2C3CCC4=CC(=O)C(Br)CC4(C)C3C(=O)CC12C` (stereo unspecified), the growth in test [1] is 75%; in test [2] it was 48.9%; in [3] it was 78%; in [4] it was 59.9%; in test [5], 95.6%; in test [6] it was 95.4%. Further, the growth is 97.4% in test [7]; 59.9% in test [9]; 66.6% in test [10]; 70.8% in test [16]; 78.9% in test [12]; 53.5% in test [13]. For the same compound, the growth in [18] is 57.4%; in test [14] it was 73.5%; in test [19] it was 38.2%; in test [15], 94.5%.
